# Measured values taken from PubChem BioAssay (Tox21).
# Unmarked numbers belong to inactive results. Records with an inconclusive call do not appear. Entries that show only a call come without a potency. Active and inactive are the calls of the source. Unless noted, the call rests on the fitted dose curve; in most records, active means well fitted curve in the direction sought with a large enough effect in the repeat runs; inconclusive means weak or mixed curves; inactive means no such curve, though single readings can be large; an effect the other way counts as inactive or inconclusive.
# Key:
# [1] = qHTS assay to identify small molecule agonists of the hypoxia (HIF-1) signaling pathway - cell viability counter screen (AID 1224844; calls by dose curve; further: nearly all actives have a fitted effect of over 50% in size)
# Summary of the method: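 Viability counter screen: HRE-bla ME-180 cells plated 5 hrs before compound addition, treated 17 hrs at 37C and 5% CO2, then CellTiter-Glo added after the FRET reporter read; luminescence after 30 min.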
# [2] = qHTS assay to identify small molecule agonists of the hypoxia (HIF-1) signaling pathway (AID 1224846; active means well fitted activation curve with a large enough effect in the signal ratio in the repeat runs, not every such curve was filed as active; the % refers to the signal ratio)
# Summary of the method: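 Agonist mode reporter screen. ME-180 cells stably expressing bla under HRE control received test compounds in DMSO for 17 hrs (37C, 5% CO2), and beta-lactamase activity was then detected with the CCF4-AM FRET substrate.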
# [3] = qHTS assay to identify small molecule agonists of H2AX - cell viability counter screen (AID 1224847; calls by dose curve; further: top concentration of the series differs between compounds; nearly all actives have a fitted effect of over 30% in size)
# Summary of the method: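 Cytotoxicity counter screen in wild-type CHO-K1 cells: a 3 hr compound treatment at 37C across 15 concentrations, followed by CellTiter-Glo luminescence to gauge viable cells.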
# [4] = qHTS RealTime-Glo MT Cell Viability Assay in HepG2 cells - 24 hour (AID 1224867); further: nearly all actives have a fitted effect of over 50% in size
# Summary of the method: (§1)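 Luminescence read-out: viable HepG2 cells reduce a prosubstrate to a NanoLuc substrate, giving a signal proportional to live cell number. Reads taken at 0, 8, 16, 24, 32 and 40 h of compound exposure at 37 C.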
# [5] = qHTS RealTime-Glo MT Cell Viability Assay in HEK293 cells - 32 hour (AID 1224868); further: top concentration of the series differs between compounds; nearly all actives have a fitted effect of over 50% in size
# Summary of the method: (§2)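 Nonlytic real-time viability readout: viable cells convert prosubstrate to NanoLuc substrate, giving luminescence proportional to live cell number. HEK293, 600 cells/well, compound added after 5 h, continuous culture at 37 C.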
# [6] = A CellTox Green Cytotoxicity Assay to monitor cytotoxicity in HEK293 cells - 0 hour (AID 1224869); further: nearly all actives have a fitted effect of over 50% in size
# Summary of the method: (§3)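 Dead-cell fluorescence measured kinetically: asymmetric cyanine dye, HEK293, 600 cells/well, 5 h settle, 23 nL cpd/DMSO, 37 C, reads 0–40 h every 8 h.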
# [7] = qHTS RealTime-Glo MT Cell Viability Assay in HepG2 cells - 40 hour (AID 1224870); further: nearly all actives have a fitted effect of over 50% in size
# Summary of the method: (§4)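 HepG2 cells (600/well) mixed with RealTime-Glo MT reagent, settled 5 h at 37 C/5% CO2 before compound addition. Nonlytic NanoLuc luminescence from viable-cell prosubstrate reduction read repeatedly during 40 h treatment at 37 C.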
# [8] = A CellTox Green Cytotoxicity Assay to monitor cytotoxicity in HEK293 cells - 40 hour (AID 1224871); further: nearly all actives have a fitted effect of over 45% in size
# Summary of the method: as §3
# [9] = qHTS RealTime-Glo MT Cell Viability Assay in HEK293 cells - 16 hour (AID 1224872)
# Summary of the method: as §2
# [10] = qHTS RealTime-Glo MT Cell Viability Assay in HepG2 cells - 8 hour (AID 1224873); further: nearly all actives have a fitted effect of over 55% in size
# Summary of the method: as §4
# [11] = qHTS RealTime-Glo MT Cell Viability Assay in HEK293 cells - 40 hour (AID 1224874); conditions: RealTime-Glo luminescence; max response: hits give low values; further: nearly all actives have a fitted effect of over 50% in size
# Summary of the method: (§5)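 600 HEK293 cells per well, dispensed already mixed with RealTime-Glo MT reagents. Compound dosing came 5 h later. The same wells were read for luminescence at 0, 8, 16, 24, 32 and 40 h of exposure at 37 C.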
# [12] = A CellTox Green Cytotoxicity Assay to monitor cytotoxicity in HEK293 cells - 24 hour (AID 1224875); further: nearly all actives have a fitted effect of over 45% in size
# Summary of the method: as §3
# [13] = A CellTox Green Cytotoxicity Assay to monitor cytotoxicity in HepG2 cells - 16 hour (AID 1224876); further: nearly all actives have a fitted effect of over 45% in size
# Summary of the method: (§6)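 First, HepG2 cells (600/well) mixed with reagent were plated; second, after 5 h at 37 C they received compounds via pintool; third, fluorescence was measured at 0 h through 40 h at 8 h intervals.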
# [14] = qHTS RealTime-Glo MT Cell Viability Assay in HepG2 cells - 32 hour (AID 1224877); further: nearly all actives have a fitted effect of over 55% in size
# Summary of the method: as §1
# [15] = A CellTox Green Cytotoxicity Assay to monitor cytotoxicity in HepG2 cells - 24 hour (AID 1224878); further: nearly all actives have a fitted effect of over 45% in size
# Summary of the method: as §6
# [16] = A CellTox Green Cytotoxicity Assay to monitor cytotoxicity in HepG2 cells - 40 hour (AID 1224879); further: nearly all actives have a fitted effect of over 40% in size
# Summary of the method: as §6
# [17] = qHTS RealTime-Glo MT Cell Viability Assay in HEK293 cells - 0 hour (AID 1224880)
# Summary of the method: as §5
# [18] = qHTS assay to identify small molecule antagonists of the estrogen related receptor (ERR) signaling pathway from Tox21 library (AID 1224848); further: nearly all actives have a fitted effect of over 50% in size; further: potency means the concentration at half of the fitted maximal effect
# Summary of the method: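 Compounds dissolved in DMSO are pin-transferred onto ERR reporter cells (2,000 per well) that have settled for 6 h at 37 C. Plates then incubate 18 h at 37 C before ONE-Glo luciferase reagent and a luminescence read 30 min later.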
# [19] = qHTS assay to identify small molecule agonists of the estrogen related receptor (ERR) signaling pathway from Tox21 library (AID 1224849; calls by dose curve; further: nearly all actives have a fitted effect of over 15% in size); conditions: ERR reporter cell line, ONE-Glo luciferase, 18 h; at 92.4 µM (top of the series) unless noted
# Summary of the method: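 Quantitative HTS in agonist format: NTP ERR cell line, compounds transferred in DMSO after 6 h plating, 18 h incubation at 37 C, ONE-Glo luminescence endpoint.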
# [20] = qHTS assay to identify small molecule agonists of H2AX (AID 1224845; active means well fitted activation curve with a large enough effect in the signal ratio in the repeat runs, not every such curve was filed as active; the % refers to the signal ratio)
# Summary of the method: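 Wild-type CHO-K1 cells, plated overnight, exposed 3hr at 37C to 15 concentrations (0.76% DMSO final). Lysed, then HTRF anti-pH2AX (S139) cryptate and anti-H2AX-d2 antibodies, 24 hr room temperature; 665/620 nm emission read.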
structure (smiles),measurement,setting,value
CCC(=O)c1ccccc1,Potency,[1],inactive
same,outcome,[2],inactive
same,Potency,[3],inactive
same,Potency,[4],inactive
same,Potency,[5],inactive
same,Potency,[6],inactive
same,Potency,[7],inactive
same,Potency,[8],inactive
same,Potency,[9],inactive
same,Potency,[10],inactive
same,max response,[11],5.66%
same,Potency,[12],inactive
same,Potency,[13],inactive
same,Potency,[14],inactive
same,Potency,[15],inactive
same,Potency,[16],inactive
same,outcome,[17],inactive
Cc1ncsc1CCCl,Potency,[1],inactive
same,outcome,[2],inactive
same,Potency,[3],inactive
same,Potency,[4],inactive
same,Potency,[5],inactive
same,Potency,[6],inactive
same,Potency,[7],inactive
same,Potency,[8],inactive
same,Potency,[9],inactive
same,Potency,[10],inactive
same,max response,[11],3.38%
same,Potency,[12],inactive
same,Potency,[13],inactive
same,Potency,[14],inactive
same,Potency,[15],inactive
same,Potency,[16],inactive
same,outcome,[17],inactive
N#Cc1ccncc1,Potency,[1],inactive
same,outcome,[2],inactive
same,Potency,[3],inactive
same,Potency,[18],inactive
same,"activity change, positive = activation",[19],5.77%
same,Potency,[4],inactive
same,Potency,[5],inactive
same,Potency,[6],inactive
same,Potency,[8],inactive
same,Potency,[9],inactive
same,Potency,[10],inactive
same,max response,[11],11.4%
same,Potency,[12],inactive
same,Potency,[13],inactive
same,Potency,[14],inactive
same,Potency,[15],inactive
same,Potency,[16],inactive
same,outcome,[17],inactive
CCN(CC)c1nc(C)cc(OP(=S)(OC)OC)n1,Potency,[1],inactive
same,outcome,[2],inactive
same,Potency,[3],inactive
same,Potency,[4],inactive
same,Potency,[5],inactive
same,Potency,[6],inactive
same,Potency,[7],inactive
same,Potency,[8],inactive
same,max response,[11],2.28%
same,Potency,[12],inactive
same,Potency,[13],inactive
same,Potency,[14],inactive
same,Potency,[15],inactive
same,Potency,[16],inactive
same,outcome,[17],inactive
CNCC(=O)c1ccc(O)c(O)c1,Potency,[1],inactive
same,outcome,[2],inactive
same,Potency,[3],inactive
same,Potency,[4],inactive
same,Potency,[5],inactive
same,Potency,[6],inactive
same,Potency,[7],inactive
same,Potency,[8],inactive
same,Potency,[9],inactive
same,Potency,[10],inactive
same,max response,[11],2.09%
same,Potency,[12],inactive
same,Potency,[13],inactive
same,Potency,[14],inactive
same,Potency,[15],inactive
same,Potency,[16],inactive
same,outcome,[17],inactive
Cc1coc2c1CCC(C)C2 (stereo unspecified),Potency,[1],inactive
same,outcome,[2],inactive
same,Potency,[3],inactive
same,Potency,[4],inactive
same,Potency,[5],inactive
same,Potency,[6],inactive
same,Potency,[7],inactive
same,Potency,[8],inactive
same,Potency,[9],inactive
same,Potency,[10],inactive
same,max response,[11],15.4%
same,Potency,[13],inactive
same,Potency,[14],inactive
same,Potency,[15],inactive
same,Potency,[16],inactive
same,outcome,[17],inactive
CCOC(=O)CP(=O)(OCC)OCC,Potency,[1],inactive
same,outcome,[2],inactive
same,Potency,[3],inactive
same,Potency,[18],inactive
same,"activity change, positive = activation",[19],4.99%
same,Potency,[4],inactive
same,Potency,[5],inactive
same,Potency,[6],inactive
same,Potency,[7],inactive
same,Potency,[8],inactive
same,Potency,[10],inactive
same,max response,[11],0.417%
same,Potency,[13],inactive
same,Potency,[14],inactive
same,Potency,[15],inactive
same,Potency,[16],inactive
same,outcome,[17],inactive
CS(=O)(=O)c1cc(C(F)(F)F)ccc1C(=O)c1cnoc1C1CC1,Potency,[1],inactive
same,outcome,[2],inactive
same,Potency,[3],inactive
same,Potency,[18],inactive
same,"activity change, positive = activation",[19],9.23%
same,Potency,[5],inactive
same,Potency,[6],inactive
same,Potency,[7],inactive
same,Potency,[9],inactive
same,Potency,[10],inactive
same,max response,[11],-3.5%
same,Potency,[12],inactive
same,Potency,[13],inactive
same,Potency,[14],inactive
same,Potency,[15],inactive
same,Potency,[16],inactive
same,outcome,[17],inactive
CC(C)(C)OC(=O)c1ncn2c1[C@@H]1CCCN1C(=O)c1c(Br)cccc1-2,Potency,[1],inactive
same,outcome,[2],inactive
same,Potency,[3],inactive
same,Potency,[18],23.7 µM (active)
same,"activity change, positive = activation",[19],-34.2% [at 42.5 µM]
same,Potency,[4],inactive
same,Potency,[5],inactive
same,Potency,[6],inactive
same,Potency,[8],inactive
same,Potency,[10],inactive
same,max response,[11],-21.6%
same,Potency,[12],inactive
same,Potency,[13],inactive
same,Potency,[14],inactive
same,Potency,[15],inactive
same,Potency,[16],inactive
same,outcome,[17],inactive
C=C(C)CN(CC)c1c([N+](=O)[O-])cc(C(F)(F)F)cc1[N+](=O)[O-],Potency,[1],inactive
same,Potency,[20],inactive
same,Potency,[18],inactive
same,"activity change, positive = activation",[19],1.77%
same,Potency,[4],inactive
same,Potency,[5],inactive
same,Potency,[6],inactive
same,Potency,[7],inactive
same,Potency,[8],inactive
same,Potency,[9],inactive
same,Potency,[10],inactive
same,max response,[11],0.654%
same,Potency,[12],inactive
same,Potency,[13],inactive
same,Potency,[14],inactive
same,Potency,[15],inactive
same,Potency,[16],inactive
same,outcome,[17],inactive
CNC(=O)Oc1c(C(C)(C)C)cc(C)cc1C(C)(C)C,Potency,[1],inactive
same,outcome,[2],inactive
same,Potency,[3],inactive
same,Potency,[4],inactive
same,Potency,[5],inactive
same,Potency,[6],inactive
same,Potency,[7],inactive
same,Potency,[8],inactive
same,Potency,[10],inactive
same,max response,[11],-2.73%
same,Potency,[12],inactive
same,Potency,[13],inactive
same,Potency,[14],inactive
same,Potency,[15],inactive
same,Potency,[16],inactive
same,outcome,[17],inactive
CN/C(=N\[N+](=O)[O-])NCC1CCOC1 (stereo unspecified),Potency,[1],inactive
same,outcome,[2],inactive
same,Potency,[3],inactive
same,Potency,[4],inactive
same,Potency,[5],inactive
same,Potency,[6],inactive
same,Potency,[7],inactive
same,Potency,[8],inactive
same,Potency,[9],inactive
same,Potency,[10],inactive
same,max response,[11],4.22%
same,Potency,[12],inactive
same,Potency,[13],inactive
same,Potency,[14],inactive
same,Potency,[15],inactive
same,Potency,[16],inactive
same,outcome,[17],inactive
O=C1c2ccccc2C(=O)c2ccccc21,"activity change, negative = cytotoxicity",[1],-0.0454% [at 15.8 µM]
same,activation,[2],0.0544% [at 15.8 µM]
same,"activity change, negative = cytotoxicity",[3],8.07% [at 31.6 µM]
same,"activity change, positive = activation",[19],10.5% [at 19 µM]
same,"activity change, negative = cytotoxicity",[4],0.705% [at 15.8 µM]
same,"activity change, negative = cytotoxic",[5],15.3% [at 15.8 µM]
same,cytotoxicity,[6],6.35% [at 15.8 µM]
same,"activity change, negative = cytotoxic",[7],0.48% [at 15.8 µM]
same,cytotoxicity increase,[8],-0.882% [at 15.8 µM]
same,"activity change, negative = cytotoxicity",[9],16.4% [at 15.8 µM]
same,"viability change, negative = cytotoxic",[10],0.64% [at 15.8 µM]
same,max response,[11],18.9%
same,activity change,[12],"6.87% [at 15.8 µM, hits give high values]"
same,cytotoxicity increase,[13],8.1% [at 15.8 µM]
same,"activity change, negative = cytotoxic",[14],1.27% [at 15.8 µM]
same,cytotoxicity,[15],6.42% [at 15.8 µM]
same,cytotoxicity increase,[16],18.9% [at 15.8 µM]
same,"activity change, negative = cytotoxicity",[17],1.83% [at 15.8 µM]
Nc1cc(Cl)ccc1O,Potency,[1],inactive
same,outcome,[2],inactive
same,Potency,[3],inactive
same,Potency,[4],inactive
same,Potency,[5],inactive
same,Potency,[6],inactive
same,Potency,[7],inactive
same,Potency,[8],inactive
same,Potency,[10],inactive
same,max response,[11],-11.2%
same,Potency,[12],inactive
same,Potency,[13],inactive
same,Potency,[14],inactive
same,Potency,[15],inactive
same,Potency,[16],inactive
same,outcome,[17],inactive
